Among the data in PubChem BioAssay (Tox21) are Potency values, retold here.

Test [1] addresses Androgen receptor (Homo sapiens) (UniProt P10275). The test is described as follows: qHTS assay to identify small molecule antagonists of the androgen receptor (AR) signaling pathway using the MDA cell line in the presence of 0.5 nM R1881 (AID 1259243). Also: nearly all actives have a fitted effect of over 50% in size. Also: potency is read from the fitted curve at half-maximal effect. The procedure, abridged: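 MDA-kb2 cells (MMTV-luciferase, responsive to AR and GR) at 3,000/well, rested 5 h at 37C, 0% CO2, then given compounds plus 0.5 nM R1881 (final) for 16 hr. Luciferase read with ONE-Glo after 30 min at room temperature.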
In general terms: qHTS replaces the single test concentration by a dilution series.

Test [2] is described as follows: qHTS assay to identify small molecule HDAC inhibitors (AID 1259364). Also: top concentration of the series differs between compounds; nearly all actives have a fitted effect of over 45% in size. The procedure, abridged:
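Wild-type HCT-116 cells, plated overnight at 37 C, exposed to compounds 2 hr at 37 C; luminogenic HDAC-Glo substrate then added 30 min at room temperature. Luminescence reports relative endogenous class I/II HDAC activity.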

Test [3] in a line: qHTS assay to identify small molecule HDAC inhibitors - cell viability counter screen (AID 1259365). Also: series mostly up to about 92 µM; nearly all actives have a fitted effect of over 50% in size. The method in brief:
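Luminescence from CellTiter-Glo, developed 30min at room temperature, reports viability of wild-type HCT-116 cells treated 2hr with compounds at 37 C and 5% CO2 after overnight plating.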

The nature of test [4]: qHTS assay to identify small molecule agonists of the sonic hedgehog signaling (Shh) pathway - cell viability counter screen (AID 1259366). Also: nearly all actives have a fitted effect of over 50% in size. Also: potency is read from the fitted curve at half-maximal effect. The method in brief:
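Cytotoxicity counter screen run in the same wells as the Shh reporter assay. NIH/3T3 cells carrying a Gli1 response element–driven luciferase were treated with DMSO-dissolved compounds for 24hr, and live-cell protease activity was measured with CellTiter-Fluor.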

A short description of test [5]: qHTS assay to identify small molecule antagonists of the sonic hedgehog signaling (Shh) pathway - cell viability counter screen (AID 1259367). Also: nearly all actives have a fitted effect of over 55% in size. Also: potency is read from the fitted curve at half-maximal effect. The method in brief: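 After a 4 hr settling period, 3T3 Gli1-Luc cells were treated with DMSO-dissolved chemicals and conditioned medium, kept 24 hr at 37C in 5% CO2, and assayed for viability by CellTiter-Fluor fluorescence following 1 hr reagent incubation.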

The nature of test [6]: qHTS assay to identify small molecule agonists of the sonic hedgehog signaling (Shh) pathway (AID 1259368; calls by dose curve;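 also: NIH/3T3-derived 3T3Gli1-Luc cells carrying a stable Gli1-driven firefly luciferase reporter; series mostly up to about 92 µM; nearly all actives have a fitted effect of over 15% in size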). The procedure, abridged:
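NIH/3T3-derived 3T3Gli1-Luc cells with stably integrated Gli1-driven firefly luciferase, 2,000 cells/well, compounds added after 4 hr. Incubated 24 hr at 37C, 5% CO2; luminescence read after 30 min with luciferase reagent at room temperature.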

A short description of test [7]: qHTS assay to identify small molecule antagonists of the sonic hedgehog signaling (Shh) pathway (AID 1259369; calls by dose curve; also: nearly all actives have a fitted effect of over 45% in size; also: potency is read from the fitted curve at half-maximal effect). The procedure, abridged:
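NIH/3T3-derived Gli1-Luc reporter cells plated 4 h, dosed with compound, then stimulated with conditioned medium for 24 h at 37 C. Firefly luciferase luminescence read after 30 min with detection reagent at room temperature.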

Test [8] deals with Estrogen receptor beta (Homo sapiens) (UniProt Q92731). The test is described as follows: qHTS assay to identify small molecule agonists of the estrogen receptor beta (ER-beta) signaling pathway (AID 1259377; active = well fitted activation curve with a large enough effect in the signal ratio in the repeat runs, not every such curve was filed as active; the % refers to the signal ratio). The method in brief:
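HEK293T ER-beta-UAS-bla; 2% charcoal-stripped FBS; cells pre-incubated 6 hr, compound 16 hr, 37C/5% CO2; LiveBLAzer B/G FRET substrate 2 h RT; fluorescence intensity read.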

Test [9] is described as follows: qHTS assay to identify small molecule phospholipidosis (PLD) inducers (AID 1259344; active = well fitted curve in the direction sought with a large enough effect; an effect the other way counts as inactive or inconclusive). The procedure, abridged: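 HepG2 cells grown on collagen I take up LipidTOX Red while exposed to compound for 24 h; after fixation they are imaged at 20x and pit metrics are extracted.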
In test [10] the target is Estrogen receptor (Homo sapiens) (UniProt P03372). The test is described as follows: qHTS assay to identify small molecule antagonists of the estrogen receptor alpha (ER-alpha) signaling pathway using the BG1 cell line in the presence of 0.1 nM 17-beta-estradiol (AID 1259244). Also: nearly all actives have a fitted effect of over 50% in size. Also: potency is read from the fitted curve at half-maximal effect. The procedure, abridged: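 VM7Luc4E2 cells (endogenous full-length ER-alpha, 4×ERE-luciferase), kept 5 days in phenol red-free, charcoal-stripped FBS medium; 4,000 cells/well. Compounds added with 0.1 nM (final) 17beta-estradiol, 22 hr at 37C; luminescence read with ONE-Glo after 30 min.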

Records with an inconclusive call do not appear. The source made the active and inactive calls. Unless noted, calls follow the shape of the dose curve; as a rule, active = well fitted curve in the direction sought with a large enough effect in the repeat runs; inconclusive = weak or mixed curves; inactive = no such curve, though single readings can be large; an effect the other way counts as inactive or inconclusive.

Chain of Androgen receptor (Homo sapiens) (P10275 whole entry, looked up): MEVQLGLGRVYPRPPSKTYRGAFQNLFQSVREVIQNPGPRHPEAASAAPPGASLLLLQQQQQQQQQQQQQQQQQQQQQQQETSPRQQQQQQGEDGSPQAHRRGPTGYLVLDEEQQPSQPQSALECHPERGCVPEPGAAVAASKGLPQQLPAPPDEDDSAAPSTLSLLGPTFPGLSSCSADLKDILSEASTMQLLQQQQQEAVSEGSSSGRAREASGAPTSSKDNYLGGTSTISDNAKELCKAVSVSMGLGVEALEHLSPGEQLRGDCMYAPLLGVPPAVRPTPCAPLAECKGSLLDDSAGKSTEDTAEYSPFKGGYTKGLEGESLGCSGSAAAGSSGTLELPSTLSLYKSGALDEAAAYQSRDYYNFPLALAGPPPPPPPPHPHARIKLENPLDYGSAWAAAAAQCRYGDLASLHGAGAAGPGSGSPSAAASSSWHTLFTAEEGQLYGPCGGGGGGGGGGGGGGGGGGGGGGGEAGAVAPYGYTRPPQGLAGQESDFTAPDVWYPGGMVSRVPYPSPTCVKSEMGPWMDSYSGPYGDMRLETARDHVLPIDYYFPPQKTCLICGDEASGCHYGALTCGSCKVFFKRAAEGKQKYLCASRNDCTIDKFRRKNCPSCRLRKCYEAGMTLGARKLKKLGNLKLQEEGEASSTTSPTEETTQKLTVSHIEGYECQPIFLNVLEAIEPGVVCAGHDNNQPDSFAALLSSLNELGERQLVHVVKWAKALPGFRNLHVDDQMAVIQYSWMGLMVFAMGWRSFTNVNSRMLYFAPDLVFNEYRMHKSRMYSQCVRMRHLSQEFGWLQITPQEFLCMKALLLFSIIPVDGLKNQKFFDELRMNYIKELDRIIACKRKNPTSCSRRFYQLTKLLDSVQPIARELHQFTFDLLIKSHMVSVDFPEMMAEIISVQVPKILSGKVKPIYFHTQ
Chain of Estrogen receptor (Homo sapiens) (P03372 whole entry, looked up): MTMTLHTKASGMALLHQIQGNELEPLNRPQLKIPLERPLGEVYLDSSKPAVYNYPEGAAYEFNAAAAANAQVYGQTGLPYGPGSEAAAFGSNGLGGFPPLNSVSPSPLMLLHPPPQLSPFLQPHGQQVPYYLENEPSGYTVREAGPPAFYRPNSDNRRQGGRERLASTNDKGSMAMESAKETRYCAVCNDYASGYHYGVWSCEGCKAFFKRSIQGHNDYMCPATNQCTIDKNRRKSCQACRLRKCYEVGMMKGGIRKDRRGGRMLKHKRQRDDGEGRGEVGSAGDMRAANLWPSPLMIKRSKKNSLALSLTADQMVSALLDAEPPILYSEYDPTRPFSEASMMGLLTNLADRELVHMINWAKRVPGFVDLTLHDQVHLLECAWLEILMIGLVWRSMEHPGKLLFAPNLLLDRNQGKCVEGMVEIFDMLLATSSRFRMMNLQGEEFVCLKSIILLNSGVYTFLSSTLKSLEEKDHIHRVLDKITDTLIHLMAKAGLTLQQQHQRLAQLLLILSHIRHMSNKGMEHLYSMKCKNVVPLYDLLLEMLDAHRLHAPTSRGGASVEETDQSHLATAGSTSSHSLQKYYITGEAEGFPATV
Chain of Estrogen receptor beta (Homo sapiens) (Q92731 whole entry, looked up): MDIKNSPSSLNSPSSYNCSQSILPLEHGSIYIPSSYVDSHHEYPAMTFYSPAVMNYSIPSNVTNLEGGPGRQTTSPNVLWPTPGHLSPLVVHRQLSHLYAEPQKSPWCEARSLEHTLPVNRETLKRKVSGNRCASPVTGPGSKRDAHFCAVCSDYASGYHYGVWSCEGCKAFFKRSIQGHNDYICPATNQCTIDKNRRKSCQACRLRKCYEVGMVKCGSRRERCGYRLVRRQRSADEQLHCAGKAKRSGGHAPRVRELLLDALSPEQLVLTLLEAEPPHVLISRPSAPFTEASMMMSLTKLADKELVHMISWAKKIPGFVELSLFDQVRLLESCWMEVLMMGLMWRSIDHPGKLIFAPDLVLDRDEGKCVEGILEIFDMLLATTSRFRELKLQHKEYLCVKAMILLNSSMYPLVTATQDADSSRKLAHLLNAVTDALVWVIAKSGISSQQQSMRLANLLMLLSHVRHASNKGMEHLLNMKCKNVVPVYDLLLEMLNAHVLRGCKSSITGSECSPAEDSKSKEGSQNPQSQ

As for `COCC(=O)O[C@]1(CCN(C)CCCc2nc3ccccc3[nH]2)CCc2cc(F)ccc2[C@@H]1C(C)C`, the Potency was 16.8 µM (active) in test [1], 13.3 µM (active) in test [4], 26.6 µM (active) in test [5] and 13.3 µM (active) in test [7]. Further, the Potency entry in test [2], in [3], in test [6] and in test [8] was “inactive” each time.

As to `O=c1cccc[nH]1`, the Potency result in test [1], in [2], in test [3], in test [4], in test [5] and in test [6] was “inactive” in each case. Also, the Potency result in test [7] and in test [8] was “inactive” throughout.

With `c1cc[nH]c1`, the Potency result in test [1], in [2], in [3], in test [4], in [5] and in test [6] was “inactive” throughout. For the same compound, the Potency entry in [7] is “inactive”.

`CC1=CP(=O)(c2ccccc2)CC1` (stereo not given): the Potency entry in [1], in test [2], in test [3], in test [4], in [5] and in [6] was “inactive” each time. Also, the Potency entry in test [7] and in test [8] was “inactive” in each case.

Regarding `CCCSS/C(CCO)=C(\C)N(C=O)Cc1cnc(C)nc1N`, the Potency result in test [1], in [9], in [2], in test [3], in test [5] and in [6] was “inactive” each time. In test [7], the Potency entry was “inactive”.

On to `Clc1cccnc1`, for which the Potency entry in test [1], in test [2], in test [3], in [4], in test [5] and in test [6] was “inactive” in each case. In addition, the Potency result in [7] was “inactive”.

Consider `CCCCCCCC/C=C\CCCCCCCC(=O)N(C)CC(=O)O`, for which the Potency entry in [10], in test [2], in test [3], in test [4], in [5] and in [6] was “inactive” each time. In addition, the Potency entry in test [7] was “inactive”.

Take `CC(=O)Oc1ccc(C2(c3ccc(OC(C)=O)cc3)C(=O)Nc3ccccc32)cc1`: the Potency in test [10] is 0.168 µM (active). Also, the Potency result in test [9], in [2], in [3], in test [5], in [6] and in test [8] was “inactive” in each case.

`OCCN1CN(CCO)CN(CCO)C1`: the Potency entry in [10], in [2], in [3], in [4], in [5] and in test [6] was “inactive” each time.

Take `CN(Cc1cc(Br)cc(Br)c1N)C1CCCCC1`: the Potency entry in test [10], in test [9], in test [2], in test [3], in test [5] and in [6] was “inactive” each time. Moreover, the Potency result in test [7] and in [8] was “inactive” in each case.

Regarding `CCCCCCCCCCCCCc1ccccc1`, the Potency entry in test [10], in test [2], in test [3], in test [4], in [5] and in test [6] was “inactive” throughout. Further, the Potency result in [7] is “inactive”.

With `OCCC(O)CO` (stereo not given), the Potency result in test [10], in test [2], in test [3], in test [4], in test [5] and in test [6] was “inactive” in each case. The Potency entry in test [7] is “inactive”.

As for `CO[C@H]1C=CO[C@@]2(C)Oc3c(C)c(O)c4c(O)c(cc(O)c4c3C2=O)NC(=O)/C(C)=C\C=C/[C@H](C)[C@H](O)[C@@H](C)[C@@H](O)[C@@H](C)[C@H](OC(C)=O)[C@@H]1C`, the Potency in test [10] was 54.9 µM (active); in [4], 13.8 µM (active); in test [5], 15.5 µM (active); in test [7], 13.8 µM (active). Further, the Potency result in test [9], in [2], in test [3], in [6] and in test [8] was “inactive” each time.

Regarding `c1cc(OCC2CO2)cc(OCC2CO2)c1` (stereo not given), the Potency was 48.2 µM (active) in [1], 21.5 µM (active) in test [4], 60.6 µM (active) in [5] and 19.2 µM (active) in [7]. For the same compound, the Potency entry in test [3] and in test [6] was “inactive” in each case.

With `CCN(CC)CCOC(=O)C1(C2CCCCC2)CCCCC1`, the Potency result in [10], in [9], in test [2], in test [3], in test [5] and in test [6] was “inactive” in each case. Besides, in test [8], the Potency result is “inactive”.

Turning to `CCCCCCCCCCCCN(CCO)CCO`, the Potency is 48.4 µM (active) in [1] and 21.6 µM (active) in test [7]. Besides, the Potency entry in test [2], in [3] and in test [6] was “inactive” each time.

As to `CCN(CC)CCSC(=O)C(c1ccccc1)c1ccccc1`, the Potency result in test [10], in test [9], in test [2], in [3], in test [4] and in [5] was “inactive” each time. Also, the Potency entry in test [6] and in [8] was “inactive” in each case. In addition, the Potency in [7] was 23.7 µM (active).

For the compound `CC(NCCC(c1ccccc1)c1ccccc1)c1ccccc1` (stereo not given), the Potency in [1] was 21.1 µM (active); in [7], 26.6 µM (active). For the same compound, the Potency result in test [2], in test [3] and in test [6] was “inactive” each time.

For `CC=O`, the Potency in test [10] is 0.403 µM (active); in test [4] it was 28.6 µM (active); in test [5], 28.6 µM (active); in [7] it was 0.0161 µM (active). Further, the Potency result in [2], in test [3] and in test [6] was “inactive” each time.
